# Compound activity as filed in PubChem.
# Sampled rows, rich in hits. Any-hit rate of the full collection: about 1.6%.
# KCNQ2 enhance: potentiators of rat KCNQ2 potassium channel | O88943 | CHO-K1 KCNQ2, FluxOR thallium flux fluorescence; active compounds read high | B-score at 10 µM | actives 0.54% (n = 310,000) | AID 2239;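 active means fluorescence ratio B-score at least 3 SD of library B-scores, with initial fluorescence B-score within 3 of them, cut at about 5.3 in these data; same plate scores as AID 2156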;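 further: B-score of peak minus minimum over baseline fluorescence ratio after K+ and Tl+ stimulus; positive B-score means potentiation of KCNQ2 with more thallium influx and brighter signal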
# Target sequence (O88943 whole entry, looked up): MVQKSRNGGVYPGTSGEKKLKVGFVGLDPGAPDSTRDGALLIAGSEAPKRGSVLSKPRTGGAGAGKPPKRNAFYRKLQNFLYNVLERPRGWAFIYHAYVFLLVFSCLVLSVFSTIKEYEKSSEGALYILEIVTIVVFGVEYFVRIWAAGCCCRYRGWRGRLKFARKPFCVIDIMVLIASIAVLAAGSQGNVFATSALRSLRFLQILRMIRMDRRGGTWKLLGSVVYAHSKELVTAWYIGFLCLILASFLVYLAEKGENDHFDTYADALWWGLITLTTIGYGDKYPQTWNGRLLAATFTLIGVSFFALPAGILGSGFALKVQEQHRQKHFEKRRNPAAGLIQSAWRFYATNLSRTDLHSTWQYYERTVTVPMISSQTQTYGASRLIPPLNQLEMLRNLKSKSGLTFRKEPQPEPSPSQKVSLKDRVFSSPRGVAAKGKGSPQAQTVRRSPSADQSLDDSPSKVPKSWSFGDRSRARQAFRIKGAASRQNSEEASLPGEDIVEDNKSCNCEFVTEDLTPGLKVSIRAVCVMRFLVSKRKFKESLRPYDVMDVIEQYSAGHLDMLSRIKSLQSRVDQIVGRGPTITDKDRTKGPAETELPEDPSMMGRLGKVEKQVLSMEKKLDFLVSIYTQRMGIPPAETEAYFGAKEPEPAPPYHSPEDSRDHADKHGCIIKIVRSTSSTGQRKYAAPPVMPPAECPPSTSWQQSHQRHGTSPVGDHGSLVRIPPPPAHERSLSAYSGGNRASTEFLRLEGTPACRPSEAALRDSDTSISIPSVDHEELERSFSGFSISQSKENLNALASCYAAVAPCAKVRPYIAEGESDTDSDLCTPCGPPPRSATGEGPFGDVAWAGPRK
# KCNQ2 inh: KCNQ2 (rat) channel inhibition. B-score at 10 µM. CHO-K1 KCNQ2, FluxOR thallium flux, 20 min; active compounds read low. AID 2156. actives 1.1% (n = 310,000);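 active means fluorescence ratio B-score at most minus 3 library SDs, with starting brightness B-score within 2 library SDs, cut at about -5.5 in these data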
# * = called active by the depositor; i = inactive; x = no result given.
SMILES,KCNQ2 enhance,KCNQ2 inh
C/C(=N/Nc1nc(C)cc(-c2ccccc2)n1)c1ccco1,1.7,i
O=C(CS(=O)(=O)c1ccccc1)Nc1nccs1,x,i
O=C1CC2c3ccccc3C1C1C(=O)N(CCc3ccccc3)C(=O)C21 (centres undefined),1.7,i
CCOc1ccc(NC(=O)CN(C)C(=O)c2ccccc2SCc2c(C)noc2C)cc1OCC,0.3,i
Cc1ccc(S(=O)(=O)Nc2cccc3cccnc23)cc1,x,i
CCc1ccc(Sc2cc(C(=O)NCCN3CCOCC3)c3ccccc3n2)cc1,-5.7,-5.7*
CC(=O)N1CC=CC1(CC(C)C)C(=O)NCCc1c[nH]c2ccccc12 (centres undefined),0.88,i
Nc1cc(C(=O)OCC(=O)NCCNC(=O)COC(=O)c2ccc(Cl)c(N)c2)ccc1Cl,0.71,i
CSc1nnc(NC(=O)c2ccco2)s1,1.6,i
CSCCC(NC(=O)COc1ccccc1)C(=O)N1CCN(c2ccccc2O)CC1 (centres undefined),-6.2,-6.2*
Cc1cccc(C)c1OCc1cc(C(=O)N2CCCCCCC2)no1,-6.5,-6.5*
CC(C)Cn1c([N+](=O)[O-])nc2c1c(=O)[nH]c(=O)n2C,x,i
CCOC(=O)/C=C1/N(C)c2ccccc2C1(C)C,1.9,i
CCSc1ncc(/C=N/Nc2ccc(F)cc2)n1C,-8.5,-8.5*
Cc1ccccc1Nc1ccc([N+](=O)[O-])cn1,0.83,i
C=CCN(CC=C)C(=O)Nc1cc(OC)ccc1OC,0.41,i
COC(=O)c1ccc(NC(=S)NC2CCCCC2)cc1,x,i
O=C(CN(C(=O)c1csnn1)c1ccc(Br)cc1)NC1CCCCC1,1.3,i
CC(NC(=O)c1cccs1)c1ccc(Cl)cc1 (centres undefined),x,i
O=C(/C=C/c1ccc(OCc2ccccc2)c(OCc2ccccc2)c1)c1cccnc1,x,i
CC(C)Sc1nnc(CNC(=O)C23CC4CC(CC(C4)C2)C3)n1C1CCCCC1,x,i
Cc1ccccc1NS(=O)(=O)c1cc(C(=O)NCCSC2CCCCC2)ccc1C,-5.8,-5.8*
CCC1CCCCN1C(=O)COc1ccc(F)cc1 (centres undefined),0.05,i
C=CCn1c(COc2ccccc2)nnc1SCC(=O)N/N=C/c1cc(Cl)ccc1O,-6.4,-6.4*
O=C(C1=C[C@@H](c2ccc(C(F)(F)F)cc2)C[C@@H](OCc2ccc(CO)cc2)O1)N1CCN(Cc2ccccc2)CC1,x,i
SMILES,KCNQ2 enhance,KCNQ2 inh
CC(=O)c1sc(N/N=C\c2c(O)ccc3ccccc23)nc1C,x,i
COc1ccc(CNC(=O)CN(C(=O)CCC(=O)Nc2nccs2)c2cccc(C)c2)cc1,1.2,i
O=C(CN1CCN(c2ccccn2)CC1)Nc1cccc(Cl)c1Cl,-7.2,-7.2*
CCn1c(CN2CCN(c3ccc(Cl)cc3)CC2)nc2ccccc21,-5.6,-5.6*
COc1ccc(CNCc2ccco2)cc1OCc1ccccc1,0.49,i
Cc1ccccc1OCC(=O)Nc1ccc(S(=O)(=O)N2CCCC2)cc1,x,i
O=C(NC(=S)Nc1nc2ccccc2s1)c1ccco1,8.1*,i
COc1cccc(CNC(=O)CCCc2nnc3n(C)c(=O)c4sccc4n23)c1,0.15,i
COC(=O)C(Cc1ccc(O)cc1)NC(=O)C1CCN(S(=O)(=O)c2ccc(C)cc2)CC1 (centres undefined),0.67,i
Brc1ccc(-c2noc(COc3ccc4c(c3)CCC4)n2)o1,x,i
COc1ccc(OC)c(CNn2c(-c3cccc(C)c3)nc3ccccc3c2=O)c1,-5.7,-5.7*
NCCCCc1cn(CC(=O)N2CCNCC2)nn1,x,i
CCc1ccc(C(C(=O)NCc2ccc(OC)cc2)N(CCOC)C(=O)Cc2cccs2)cc1 (centres undefined),x,i
COc1ccccc1-c1nc(C(=O)NCC2CCCO2)cc2c1[nH]c1ccccc12 (centres undefined),x,i
O=C(NC(=S)Nc1ccc2nc[nH]c2c1)c1ccccc1,x,i
O=C(NC(=S)NCc1ccc(-c2nc3ccccc3s2)cc1)c1ccco1,0.1,i
O=C(Nn1c(SCc2ccccc2F)nc2ccsc2c1=O)c1ccccc1,-6.4,-6.4*
CCC(CC)c1nnc(NC(=O)c2cccnc2SC)s1,x,i
CN(CC(=O)Nc1c(Cl)cccc1Cl)C(=O)c1ccc2nc[nH]c2c1,x,i
O=[N+]([O-])c1ccc(CN2CCN(c3ccc([N+](=O)[O-])cc3)CC2)cc1,x,i
CC(NC(=O)c1ccc(OC2CCN(Cc3ccccn3)CC2)cc1)c1nccs1 (centres undefined),0.02,i
CC1CC(C)CN(c2ccc(C(=O)OCC(=O)NC3CCCc4ccccc43)cc2[N+](=O)[O-])C1 (centres undefined),-7.8,-7.8*
CN(CC(=O)Nc1ccccc1Br)CC(=O)Nc1ccccc1C(F)(F)F,x,i
CCOC(=O)C1=NN(C(=O)c2ccc(OC)cc2)C(O)(c2ccc(Cl)cc2)C1 (centres undefined),16*,i
COc1ccc(NC(=O)C(=O)NNC(=O)C(C)Oc2ccc(Cl)cc2Cl)cc1 (centres undefined),20*,i
SMILES,KCNQ2 enhance,KCNQ2 inh
CN(c1ccccc1)S(=O)(=O)c1cccc(Cl)c1Cl,-5.6,-5.6*
COc1ccc(Br)cc1C(=O)Nc1ccccc1N1CCCC1,x,i
COc1ccccc1Nc1ccc(NS(=O)(=O)c2ccc(C(C)=O)cc2)cc1,x,i
CC1CC(NC(=O)Cc2ccc(Br)cc2)CC(C)(C)C1 (centres undefined),-5.7,-5.7*
Clc1cccc2c1Sc1ccccc1CC2N1CCNCC1 (centres undefined),-7.9,-7.9*
CCCCn1c(-c2csc3ccccc23)n[nH]c1=S,0.12,i
COc1ccc(CN2CCN(Cc3cccc(Oc4ccccc4)c3)CC2)c(OC)c1OC,-7.5,-7.5*
O=C(Nc1ccccc1Cl)c1cc2ccccc2o/c1=N\O,-5.6,-5.6*
Cc1nc2c(-c3ccc(F)cc3)c(C)nn2c(C)c1CCC(=O)N1CCC(Cc2ccccc2)CC1,-6.1,-6.1*
O=C(CSc1nc(C(F)(F)F)cc(=O)[nH]1)Nc1ccc2c(c1)OCCO2,x,i
COc1ccc(-c2cc(C(=O)Nc3ccc(S(=O)(=O)Nc4onc(C)c4C)cc3)c3ccccc3n2)cc1,0.01,i
CCCC(CCC)C(=O)Nc1c[nH]c(=O)[nH]c1=O,x,i
Cc1ccc(-c2cc(C(=O)N3CCCC3)c3ccccc3n2)s1,-5.9,-5.9*
CC(=O)Nc1ccc(C2NC(=O)CCC2[N+](=O)[O-])cc1 (centres undefined),0.25,i
COc1ccc(C(C)=O)cc1CSc1nnc(-c2ccc(Cl)cc2)n1-c1ccccc1,x,i
CC(C)(C)c1ccc(-c2cc(C(=O)NNC(=O)Nc3ccccc3)c3ccccc3n2)cc1,x,i
Cc1cc(N/N=C/c2cccc([N+](=O)[O-])c2)nc(-n2nc(C)cc2C)n1,1.6,i
Cc1ccc(N2CCN(C(=O)c3cc(COc4c(C)cccc4C)on3)CC2)c(C)c1,x,i
Cc1c(NC(=O)c2ccc([N+](=O)[O-])o2)cccc1-c1nc2ncccc2o1,x,i
O=C(Nc1ccc(F)cc1)Nc1ccccc1F,3.2,i
CCOc1ccc(C2=NNC(c3cccs3)=Nc3ccc(OC)cc32)cc1,-5.6,-5.6*
